{"source": "paper PMC4336329", "about": "(PLoS ONE, 2015)", "note": "About 14,000 (4.5%) of roughly 310,000 compounds showed an effect of 50% or more. Effects have a minus sign here. Many of the other results were omitted from the sample, so strong results are more common in it than they were.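 Further: peak tail current of the secondary pulse compared with the same well before compound.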", "data": [{"target": "human ether-à-go-go-related gene (hERG) potassium channel (human, UniProt Q12809)", "sequence (Q12809 whole entry, looked up)": "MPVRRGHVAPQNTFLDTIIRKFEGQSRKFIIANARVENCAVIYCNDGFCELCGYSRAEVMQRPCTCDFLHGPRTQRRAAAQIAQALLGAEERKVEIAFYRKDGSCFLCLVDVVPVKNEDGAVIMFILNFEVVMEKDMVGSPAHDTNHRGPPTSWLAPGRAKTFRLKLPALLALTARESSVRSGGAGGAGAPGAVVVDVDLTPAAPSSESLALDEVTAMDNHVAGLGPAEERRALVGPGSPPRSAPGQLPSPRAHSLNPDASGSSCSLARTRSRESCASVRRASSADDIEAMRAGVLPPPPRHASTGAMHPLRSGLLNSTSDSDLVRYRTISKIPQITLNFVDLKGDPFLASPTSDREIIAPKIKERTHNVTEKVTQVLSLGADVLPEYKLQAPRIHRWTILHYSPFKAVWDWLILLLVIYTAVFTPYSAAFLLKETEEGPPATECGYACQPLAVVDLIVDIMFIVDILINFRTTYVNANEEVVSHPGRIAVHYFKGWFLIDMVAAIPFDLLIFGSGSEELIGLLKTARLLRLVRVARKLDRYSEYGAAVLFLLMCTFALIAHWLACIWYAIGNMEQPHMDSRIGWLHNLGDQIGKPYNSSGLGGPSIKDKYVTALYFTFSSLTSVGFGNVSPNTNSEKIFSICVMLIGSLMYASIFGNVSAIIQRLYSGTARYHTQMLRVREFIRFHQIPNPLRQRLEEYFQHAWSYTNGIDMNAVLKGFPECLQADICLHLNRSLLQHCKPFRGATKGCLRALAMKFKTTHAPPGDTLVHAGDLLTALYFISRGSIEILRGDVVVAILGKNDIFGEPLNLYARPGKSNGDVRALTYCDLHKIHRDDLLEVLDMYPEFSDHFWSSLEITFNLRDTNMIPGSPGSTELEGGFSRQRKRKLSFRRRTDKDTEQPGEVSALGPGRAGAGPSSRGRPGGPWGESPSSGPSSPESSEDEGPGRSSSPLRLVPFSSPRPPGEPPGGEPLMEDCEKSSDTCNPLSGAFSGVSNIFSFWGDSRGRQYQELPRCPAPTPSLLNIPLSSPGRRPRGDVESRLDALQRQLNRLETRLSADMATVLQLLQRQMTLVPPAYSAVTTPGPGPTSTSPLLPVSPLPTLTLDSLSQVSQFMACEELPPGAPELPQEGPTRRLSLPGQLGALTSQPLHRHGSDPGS", "experiment": "primary screen, population patch clamp on CHO cells stably expressing hERG; higher = less effect of the substance", "protocol": "Briefly, Chinese hamster ovary (CHO) cells stably expressing the hERG channel were dislodged from tissue culture flasks and dispensed into PPC plates. […] During the recording, background leak currents were estimated by a 100 ms step to -80 mV from an initial holding potential of -70 mV and subtracted from the subsequent current measurement. The campaign was conducted in two phases using slight differences in recording protocol. In the first phase, the initial voltage pulse used a 100 ms step to -30 mV from a holding potential of -70 mV, a 2 s conditioning step to +25 mV, and a 2 s test step to -30 mV. During the second phase of the screen, the potential during the conditioning step was raised to +45 mV. In both phases of the campaign, a secondary voltage pulse was applied using the same parameters as the second phase initial pulse. The initial and secondary pulses were applied in the absence of compound, and upon application of 1 μM and 10 μM test concentrations. […]", "units": {"hERG current change (%, negative = inhibition) at 10uM": "%"}, "values": [{"smiles": "COc1ccc(CNS(=O)(=O)c2cc(-c3cc(C)no3)ccc2OC)cc1OC", "hERG current change (%, negative = inhibition) at 10uM": 2.57}, {"smiles": "O=C(CCc1ccccc1)NNC(=O)Nc1ccccc1", "hERG current change (%, negative = inhibition) at 10uM": 1.26}, {"smiles": "Cc1ccccc1CNC(=O)c1cc2ccccc2o1", "hERG current change (%, negative = inhibition) at 10uM": 3.09}, {"smiles": "ONC(=Nc1ccccc1Cl)c1ccccc1Cl", "hERG current change (%, negative = inhibition) at 10uM": -14}, {"smiles": "Cc1cc(C)cc(C(=O)NC(CC(N)=O)c2ccc(NC3CCCC3)c([N+](=O)[O-])c2)c1", "note": "(stereo not shown)", "hERG current change (%, negative = inhibition) at 10uM": 13.2}, {"smiles": "CCC(C)[C@H](NC(=O)OC(C)(C)C)C(=O)N/N=C/c1ccc2nccnc2c1", "note": "(stereo partly shown)", "hERG current change (%, negative = inhibition) at 10uM": -13.8}, {"smiles": "O=C(O)/C=C\\C(=O)N1CCc2ccccc21", "hERG current change (%, negative = inhibition) at 10uM": 27.9}, {"smiles": "Cc1ccc2nc(-c3ccccc3)cc(C(=O)N(C)CC(=O)Nc3ccccc3Br)c2c1", "hERG current change (%, negative = inhibition) at 10uM": -11}, {"smiles": "Cc1ccc(/C=C/C(=O)Nc2ccc([N+](=O)[O-])cc2)o1", "hERG current change (%, negative = inhibition) at 10uM": -1.05}, {"smiles": "O=c1[nH]c2ccc(Cl)cc2c(-c2ccccc2)c1CN1CCOCC1", "hERG current change (%, negative = inhibition) at 10uM": -14.7}, {"smiles": "CN(CCCCCCCCC(=O)/C=N/O)Cc1ccccc1.Cl", "hERG current change (%, negative = inhibition) at 10uM": -58.4}, {"smiles": "C=CCn1c(SCC(=O)N2CCOCC2)nc2c([nH]c3ccccc32)c1=O", "hERG current change (%, negative = inhibition) at 10uM": -52.9}, {"smiles": "O=C(CSc1nc2c(cnn2-c2ccc(F)cc2)c(=O)[nH]1)N1CCCc2ccccc21", "hERG current change (%, negative = inhibition) at 10uM": 10.1}, {"smiles": "Cc1c(C)c2c(OCC(=O)NCC(=O)NCC(=O)O)cc3c(c2oc1=O)CCC(C)(C)O3", "hERG current change (%, negative = inhibition) at 10uM": 15.2}, {"smiles": "OC(COc1ccc(OCC(O)CN2CCN(Cc3ccccc3)CC2)cc1)CN1CCN(Cc2ccccc2)CC1", "note": "(stereo not shown)", "hERG current change (%, negative = inhibition) at 10uM": 5.65}, {"smiles": "CCOC(=O)N1CCN(C(=O)C2CC(=O)N(c3ccc(OC)cc3)C2c2ccc(OC)cc2)CC1", "note": "(stereo not shown)", "hERG current change (%, negative = inhibition) at 10uM": -13.2}, {"smiles": "O=C(CCC(=O)Nc1ccc(F)cc1)N/N=C/c1ccc(F)cc1", "hERG current change (%, negative = inhibition) at 10uM": 13.1}, {"smiles": "CCOc1cccc2sc(N(CCN(C)C)C(=O)c3ccc4c(c3)OCCO4)nc12.Cl", "hERG current change (%, negative = inhibition) at 10uM": -53.5}, {"smiles": "COc1ccc(Nc2ncccc2C(=O)Nc2ccccc2)cc1", "hERG current change (%, negative = inhibition) at 10uM": -9.63}, {"smiles": "Cc1ccc(C(=O)N2CCN(c3ccc(NC(=O)c4cccnc4Cl)cc3)CC2)cc1", "hERG current change (%, negative = inhibition) at 10uM": -27.8}, {"smiles": "COc1ccccc1C(=O)COC(=O)CNC(=O)c1ccc(Br)o1", "hERG current change (%, negative = inhibition) at 10uM": -50.7}, {"smiles": "CCOc1ccccc1C(=O)N(CN1CCCC1=O)c1cccc(Cl)c1", "hERG current change (%, negative = inhibition) at 10uM": -3.65}, {"smiles": "C/C(=N/OC(=O)c1ccc(C)cc1)c1ccc(N2C(=O)C3CCCCC3C2=O)cc1", "note": "(stereo not shown)", "hERG current change (%, negative = inhibition) at 10uM": 16}, {"smiles": "Cc1nc(N=Nc2ccc(O)cc2)n[nH]1", "hERG current change (%, negative = inhibition) at 10uM": 7.01}, {"smiles": "COc1cccc(N2CCN(C(=O)CCSCc3ccccc3F)CC2)c1", "hERG current change (%, negative = inhibition) at 10uM": -57.9}, {"smiles": "CCCn1c(N2CCN(C)CC2)nc2c1c(=O)[nH]c(=O)n2C", "hERG current change (%, negative = inhibition) at 10uM": -13.5}, {"smiles": "COc1ccccc1OCCCCCCN1CCN(C)CC1.O=C(O)C(=O)O", "hERG current change (%, negative = inhibition) at 10uM": -5.83}, {"smiles": "CCN(CCCNC(=O)CC1Oc2ccc(C)cc2NC1=O)Cc1ccccc1", "note": "(stereo not shown)", "hERG current change (%, negative = inhibition) at 10uM": -61.5}, {"smiles": "CCOC(=O)C1(CCOc2ccccc2)CCN(Cc2cc(OC)c3c(c2)OCO3)CC1", "hERG current change (%, negative = inhibition) at 10uM": -72.1}, {"smiles": "COc1ccc(C(=O)N/C(=C\\c2ccc(OC)c(OC)c2)C(=O)N2CCCCC2)cc1", "hERG current change (%, negative = inhibition) at 10uM": 6.11}, {"smiles": "NS(=O)(=O)c1ccc(CNC(=S)NCc2ccc(F)cc2)cc1", "hERG current change (%, negative = inhibition) at 10uM": 9.61}, {"smiles": "CCOC(=O)c1sc2nc(NC(=O)C(C)(C)C)sc2c1C", "hERG current change (%, negative = inhibition) at 10uM": -11.7}, {"smiles": "COc1ccc(CCn2c(O)c(C=Nc3ccccc3F)c(=O)[nH]c2=O)cc1OC", "hERG current change (%, negative = inhibition) at 10uM": 20.3}, {"smiles": "CCn1ncc(-c2csc(N)n2)c1C", "hERG current change (%, negative = inhibition) at 10uM": 0.511}, {"smiles": "CCOc1ccc(-c2c(C(=O)N/N=C/c3sccc3C)nnn2-c2nonc2N)cc1", "hERG current change (%, negative = inhibition) at 10uM": 19.7}, {"smiles": "CCOc1ccc(C(CC(=O)O)NS(=O)(=O)c2ccc(C)cc2)cc1OC", "note": "(stereo not shown)", "hERG current change (%, negative = inhibition) at 10uM": 10.3}, {"smiles": "CN1CCN(C(=O)c2sc(=S)n(-c3ccccc3)c2N)CC1", "hERG current change (%, negative = inhibition) at 10uM": -10.2}, {"smiles": "CCC1(c2ccccc2)NC(=O)N(CC(=O)Nc2cc(Cl)ccc2N2CCOCC2)C1=O", "note": "(stereo not shown)", "hERG current change (%, negative = inhibition) at 10uM": -11.2}, {"smiles": "Cc1cc2ccccc2c(=O)n1CC(=O)NCCC1=CCCCC1", "hERG current change (%, negative = inhibition) at 10uM": 8.01}, {"smiles": "Cc1cc2nc3n(c2cc1C)CC1CC(C(=O)NCc2ccco2)N(C)C31", "note": "(stereo not shown)", "hERG current change (%, negative = inhibition) at 10uM": -29}]}]}
